Screening results deposited in PubChem BioAssay by National Center for Advancing Translational Sciences (NCATS).
D2 PAM-1 – human D2 receptor positive allosteric modulation. P14416. DiscoveRx D2 beta-arrestin cells, luminescence, 90 min; 100% = 57 uM dopamine signal. potentiation, % (no concentration beside the values). 360,000 compounds, 0.23% hits. AID 624464; in the data active means potentiation above about 50%
Target sequence (P14416 whole entry, looked up): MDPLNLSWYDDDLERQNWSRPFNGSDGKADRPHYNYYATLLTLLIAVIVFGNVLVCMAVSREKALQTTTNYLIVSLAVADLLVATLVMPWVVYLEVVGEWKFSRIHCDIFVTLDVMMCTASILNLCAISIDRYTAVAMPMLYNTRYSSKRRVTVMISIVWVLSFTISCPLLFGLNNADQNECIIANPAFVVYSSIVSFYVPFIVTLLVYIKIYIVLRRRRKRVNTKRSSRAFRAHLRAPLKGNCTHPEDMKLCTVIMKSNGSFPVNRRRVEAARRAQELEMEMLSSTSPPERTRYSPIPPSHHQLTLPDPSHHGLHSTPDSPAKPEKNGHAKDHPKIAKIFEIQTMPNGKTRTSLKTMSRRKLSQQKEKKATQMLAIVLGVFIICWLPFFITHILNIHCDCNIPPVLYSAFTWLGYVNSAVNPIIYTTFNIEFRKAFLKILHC
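D2 cells co-treated with compound plus 50 nM dopamine (EC20) for 90 min at 37 deg C to detect potentiation. Beta-arrestin recruitment was read as enzyme-fragment luminescence after 1 h at ambient temperature. Full response was set by 57 uM dopamine.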
D2 ag-1 – agonists of human D2 dopamine receptor. HEK293 T-REx D2 cells, calcium flux agonist mode. activation, % at 2 µM. 340,000 compounds, 0.53% hits. AID 485358;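 active means activation over 3 SD above normal in the single-dose calcium agonist read, cut at about 30% in these data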; further: 0% is about no effect
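HEK293 Trex D2 cells, tetracycline-induced, o/n 30 C 5% CO2; no-wash Ca dye, RT 30–90 min; 10-cycle baseline, 23 nl cpd added, kinetic Ca read 180 s; agonist hits = positive Ca response.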
D2 PAM-2 – positive allosteric modulators of human D2 dopamine receptor; P14416; HEK293 T-REx D2, calcium flux, EC20 dopamine potentiation; potentiation, % at 10 µM; 340,000 compounds, 0.34% hits; AID 485347;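 active means potentiation over 3 SD above the plate norm, cut at about 30% in these data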; further: 0% is about no effect
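Potentiation of an EC20 dopamine calcium response is measured in a force-coupled, tetracycline-inducible Hek293 Trex D2 line. Compound-only kinetic reads over 180 s flag agonists before dopamine addition.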
D2 antagonist – antagonizes the human D2 dopamine receptor; P14416; HEK293 TREx D2 cells, calcium flux, dopamine EC80; inhibition, % at 10 µM; 340,000 compounds, 2% hits; AID 485344; in the data active means inhibition above about 30%; inactive means below that, where a call was filed; further: 0% is about no effect
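Compounds are added to dye-loaded, induced HEK293 T-REx cells coupled to calcium release via D2; after a 3 min kinetic read an EC80 dopamine stimulus is given and fluorescence is recorded for 3 more min.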
D2 ag-2 – agonists of human D2 dopamine receptor (beta-arrestin); P14416; DiscoveRx PathHunter D2 beta-arrestin, luminescence, 90 min; 100% = 57 uM dopamine signal; activation, % (test concentration not listed); 360,000 compounds, 0.084% hits; in the data active means activation above about 40%
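DiscoveRx PathHunter D2 beta-arrestin cells (2,100/well) attached overnight, then compound-stimulated 90 min at 37 C in HBSS/10 mM HEPES/0.1% Tween-20 buffer; beta-galactosidase complementation read by luminescence after 1 h at ambient temperature. Dopamine 57 uM final (EC100) as control.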
D3 ag – confirmation of human D3 dopamine receptor agonists, beta-arrestin. shares compounds with D2 ag-1. DiscoveRx D3 beta-arrestin cells, luminescence, 90 min. Potency, µM (series often up to 76.9 µM), inactives show top-dose activation, usual class: activators. 2,300 compounds, 4% hits. AID 720506;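 further: potency means the concentration at half of the fitted maximal effect; 100% = dopamine control response; nearly all actives have a fitted effect of over 70% in size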
D2 ag-3 – D2 receptor agonism, beta-arrestin counterscreen. shares compounds with D2 ag-1. DiscoveRx PathHunter D2 beta-arrestin, luminescence, 90 min; response scale: percent relative to full dopamine signal. 2,300 compounds, 5.9% hits. AID 720507. Potency, µM (highest dose often 76.9 µM), inactives show top-dose activation, actives largely listed as activators; further: potency means the concentration at half of the fitted maximal effect; % of control where 0% means no effect; nearly all actives have a fitted effect of over 70% in size
* = called active by the depositor; ? = inconclusive; nt = no result given. Shown are actives, neighbours in structure and some others; about 2.4% of the full set was active somewhere. Unless noted, the call rests on the fitted dose curve; in most records, active means well fitted activation curve with a large enough effect; inconclusive means small, poorly fitted or top-dose-only effect; inactive means flat fitted curve, though single readings scatter.

SMILES | D2 PAM-1 | D2 ag-1 | D2 PAM-2 | D2 antagonist | D2 ag-2 | D3 ag | D2 ag-3
Cc1cc(-c2cccs2)c2c(N)c(C(=O)c3ccc4c(c3)OCO4)sc2n1 | 22 | 41* | -4 | -11 | -12 | -2% | -3%
Cc1cc(/C=C(\C#N)C(N)=O)c(C)n1-c1ccc(N2CCOCC2)c([N+](=O)[O-])c1 | 16 | 55* | 5 | 4 | 4 | 21% | 8%
CCc1ccc(NS(=O)(=O)c2cc(Br)cc3c2N(C(C)=O)CC3)cc1 | nt | 1 | nt | nt | nt | nt | nt
O=C(OCCN1C(=O)c2cccc3c(N4CCOCC4)ccc(c23)C1=O)c1ccccc1Cl | 10 | nt | -6 | nt | 7 | ? | ?
COc1ccc(CN(C)c2ccc(-c3nc(C)no3)cc2[N+](=O)[O-])cc1 | nt | -1 | 0 | nt | nt | nt | nt
COc1cccc(CC(=O)OCC(=O)NC(C)c2ccc(F)cc2)c1 (centres undefined) | -6 | 0 | 1 | -4 | -5 | -1% | -1%
COc1ccccc1C(=O)NCCC(=O)N(C)CC(=O)Nc1c(Cl)cccc1Cl | -10 | 2 | 5 | -8 | 1 | nt | nt
Cc1[nH]c2ccccc2c1C(=O)CN1C(=O)C(=O)N(C2CCCC2)C1=O | -2 | 0 | 6 | -3 | 0 | -15% | -5%
C=CCc1c(C)nc2nc(SCC(=O)Nc3ccc(OCC)cc3)nn2c1C | nt | nt | -2 | nt | nt | nt | nt
CCn1c2ccc(C)cc2c2n[nH]c(=S)nc21 | -26 | -2 | 4 | -5 | -6 | 7% | -8%
C/C(=N\NC(=O)c1nnn(-c2nonc2N)c1-c1ccccc1)c1ccco1 | -14 | 10 | 26 | -2 | -15 | 2% | 1%
CC(CCc1ccc(O)cc1)N(C)CCc1ccccc1 (centres undefined) | -16 | 39* | -25 | 91* | -1 | 1% | 0%
COc1cccc(S(=O)(=O)NCc2ccc(C(=O)N3CCN(c4ccccc4OC)CC3)cc2)c1 | nt | nt | -24 | nt | nt | -1% | 7%
O=C(COc1ccccc1[N+](=O)[O-])N(Cc1ccco1)c1ccccn1 | nt | nt | -19 | nt | nt | nt | nt
Cc1cc(C)c(NC(=O)Cn2c(=O)n(CC(=O)NCc3ccccc3Cl)c(=O)c3sccc32)c(C)c1 | nt | 1 | -2 | nt | nt | nt | nt
COc1ccc([C@H]2CC(=O)C=C(c3cc(F)ccc3F)C2)cc1OC | 7 | 0 | 17 | -8 | 2 | 5% | 20%
O=C(CN1CCN(c2ccccn2)CC1)Nc1ccccc1Br | 10 | 47* | -21 | 38* | ? | -3% | 19%
O=C(Nc1ccc(Cl)cc1C(F)(F)F)C(Sc1nnc(-c2cccs2)o1)c1ccccc1 (centres undefined) | -12 | 1 | -11 | 10 | -3 | nt | nt
Cc1cccc(C)c1OCC(O)CN1CCN(c2ccccc2)CC1 (centres undefined) | -22 | 80* | -28 | 87* | ? | -2% | ?
C=C(C)C(=O)Nc1nnc(-c2ccccc2C)s1 | -23 | 0 | 10 | 52* | -1 | -5% | -4%
Cc1ccc(OCCN2CCN(C(=O)CCC(=O)Nc3nnc(C)s3)CC2)cc1 | -16 | 4 | 12 | 6 | 1 | ? | 1%
COc1ccc(CNCCC(c2ccc3c(c2)OCO3)c2ccccc2OC)cc1 (centres undefined) | nt | 2 | -33 | nt | nt | nt | nt
O=C(c1ccco1)N1CCN(Cc2nc(-c3cccs3)no2)CC1 | 15 | 4 | -11 | -3 | 8 | 6% | 13%
CCOC(=O)N1CCN(C(=O)c2ccc(Cn3c(=S)[nH]c4cc(OCC)c(OCC)cc4c3=O)cc2)CC1 | -18 | 0 | 15 | 14 | 3 | nt | nt
O=C(c1ccco1)N1CCC(N2CCN(c3ccccc3)CC2)CC1 | -10 | 78* | -21 | 61* | 1 | ? | 29%
O=S(=O)(NCC(c1cccnc1)N1CCN(Cc2ccccc2)CC1)c1ccccc1 (centres undefined) | -11 | 61* | -16 | 30 | -6 | -2% | 6%
COc1ccccc1CNc1cc(C)nc2nc(-c3ccc(C)cc3)nn12 | nt | 0 | -5 | nt | nt | nt | nt
O=C(NC1CC(=O)N(c2ccc(F)cc2)C1)C1CCCC1 (centres undefined) | nt | 1 | -6 | nt | nt | nt | nt
